From article PMC4336329 (PLoS ONE, 2015)
Hit rate of the full screen: of about 310,000 compounds, about 14,000 (4.5%) showed an effect of 50% or more. The effect is printed as a negative number. The entries come from a sample that favours strong results as a whole.

Each molecule was assayed against human ether-à-go-go-related gene (hERG) potassium channel (human, UniProt Q12809) (assay: primary screen, population patch clamp on CHO cells stably expressing hERG; higher = less effect of the substance).
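Further: peak tail current of the secondary pulse compared with the same well before compound.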

Sequence of human ether-à-go-go-related gene (hERG) potassium channel (Q12809 whole entry, looked up): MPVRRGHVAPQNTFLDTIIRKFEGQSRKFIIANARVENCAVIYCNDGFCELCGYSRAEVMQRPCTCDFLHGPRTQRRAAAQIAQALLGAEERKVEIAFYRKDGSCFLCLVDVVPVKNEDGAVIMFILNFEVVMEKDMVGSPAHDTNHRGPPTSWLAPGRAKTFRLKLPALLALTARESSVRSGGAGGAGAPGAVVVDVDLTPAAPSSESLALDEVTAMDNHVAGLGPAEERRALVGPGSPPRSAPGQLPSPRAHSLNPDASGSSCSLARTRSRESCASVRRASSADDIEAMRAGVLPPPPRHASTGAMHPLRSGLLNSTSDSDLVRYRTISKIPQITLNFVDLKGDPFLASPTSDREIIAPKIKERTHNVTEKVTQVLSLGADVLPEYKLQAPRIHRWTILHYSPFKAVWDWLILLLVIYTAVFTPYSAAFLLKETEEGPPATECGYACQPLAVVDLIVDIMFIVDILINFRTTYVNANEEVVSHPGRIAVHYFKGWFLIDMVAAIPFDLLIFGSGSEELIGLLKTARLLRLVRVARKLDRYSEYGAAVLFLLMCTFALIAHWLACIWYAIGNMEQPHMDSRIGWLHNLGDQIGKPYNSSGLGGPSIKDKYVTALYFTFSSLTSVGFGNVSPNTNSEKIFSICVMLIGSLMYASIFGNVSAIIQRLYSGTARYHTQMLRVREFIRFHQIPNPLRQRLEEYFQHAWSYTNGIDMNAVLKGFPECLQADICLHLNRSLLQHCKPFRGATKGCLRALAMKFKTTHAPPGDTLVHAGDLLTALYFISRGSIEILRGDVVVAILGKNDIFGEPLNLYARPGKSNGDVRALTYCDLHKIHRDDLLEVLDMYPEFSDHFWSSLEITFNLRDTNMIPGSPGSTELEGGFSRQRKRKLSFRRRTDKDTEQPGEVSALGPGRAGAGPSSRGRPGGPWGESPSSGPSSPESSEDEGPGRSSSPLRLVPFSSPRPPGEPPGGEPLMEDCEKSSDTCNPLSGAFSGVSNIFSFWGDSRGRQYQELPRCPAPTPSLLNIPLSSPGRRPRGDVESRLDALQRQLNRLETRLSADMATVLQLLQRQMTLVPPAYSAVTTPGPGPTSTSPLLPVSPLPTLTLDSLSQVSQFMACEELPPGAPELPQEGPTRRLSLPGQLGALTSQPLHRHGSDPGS

Compound | hERG current change (%, negative = inhibition) at 10uM
CCc1cccc(NC(=O)c2cccc3c2C(=O)N(CC2CCCO2)C3)c1 (stereo not drawn) | -72.2%
c1ccc(-c2noc(C3CCC3)n2)nc1 | 4.59%
COc1cc(C(=O)N[C@@H](Cc2c[nH]c3ccccc23)C(=O)O)cc(OC)c1OC | -53.1%
O=C(COC(=O)c1cccc2ccccc12)Nc1cccnc1Cl | 0.703%
COCCCN1C(=O)c2ccccc2C1C(=O)NC1CCCCCC1 (stereo not drawn) | -2.83%
COc1ccc(CNC(=O)CN2C(=O)CC(c3ccccc3)=Nc3ccccc32)cc1 | -8.66%
COc1ccc(-n2c(C)cc(/C=C/c3nc(O)c([N+](=O)[O-])c(=O)[nH]3)c2C)cc1 | 3.06%
COc1ccccc1CC1C(=O)C2CCN1CC2 (stereo not drawn) | 14.5%
Cc1ccc(S(=O)(=O)/C(C#N)=C/c2c(N3CCN(C)CC3)nc3ccccn3c2=O)cc1 | -59.1%
NC(=O)c1cccnc1Oc1cccc(Cl)c1 | 11.8%
O=C(Nc1ccccc1N1CCN(C(=O)c2ccc(Cl)cc2)CC1)c1cccc([N+](=O)[O-])c1 | -75%
Cc1ccc(S(=O)(=O)N2CCCC(C(=O)NCCC3=CCCCC3)C2)cc1 (stereo not drawn) | -4.03%
CCc1noc(C)c1C(=O)N1CCCSC1=Nc1ccccc1OC | -8.77%
Cc1cc(S(=O)(=O)N2CCCC(N(C)CCc3ccccn3)C2)c(C)cc1Cl (stereo not drawn) | -71.6%
CCNC(=O)NC(=O)CSc1ccccc1F | 10.7%
COc1ccccc1C(=O)COC(=O)c1ccccc1OCC(=O)Nc1ccc(SC(F)F)cc1 | 12.6%
CC/C(=N/N=C(\CC)c1ccccc1)c1ccccc1 | 5.16%
COc1cc(C(O)P(=O)(OCCC(C)C)c2ccc(N(C)C)cc2)cc(OC)c1OC (stereo not drawn) | 10.9%
COc1cc(CNCCN(C)C)c(Br)cc1OCC(=O)NCc1ccccc1 | -29.2%
CCOC(=O)c1ccccc1CN1C(=O)c2ccccc2S1(=O)=O | -11.1%
COc1cccc(-c2nn(-c3ccc(F)cc3)cc2C(=O)NCC2CCCO2)c1 (stereo not drawn) | -49.7%
O=C(CN1CCN(c2cccc(Cl)c2)CC1)NCc1ccccc1 | -15.5%

Compound | hERG current change (%, negative = inhibition) at 10uM
COc1ccc(N/C=C/C(=O)c2cc(OC)c(OC)c(OC)c2)cc1 | -8.76%
CCOc1ccc(NC(=O)CSc2nc3ccccc3c(=O)n2CCCC(=O)N2CCCC2)cc1 | -23.8%
CCOC(=O)C1(Cc2ccccc2)CCN(Cc2ccc3c(c2)OCCO3)CC1 | -33.1%
O=C(COC(=O)CCc1c[nH]c2ccccc12)Nc1ccccc1C(F)(F)F | -5.09%
Cc1cccc(Cn2c(SCC(=O)Nc3ccccc3)nc3c2c(=O)[nH]c(=O)n3C)c1 | -30.2%
COc1ccccc1NC(=O)c1cccc(S(=O)(=O)N2CCN(Cc3ccccc3)CC2)c1 | -19.6%
COc1ccc(-c2noc(CN(C)C(=O)CCN3C(=O)[C@H]4CC=CC[C@H]4C3=O)n2)cc1 | -2%
Nc1cc(Nc2ccccc2)c2nonc2c1[N+](=O)[O-] | 16.3%
CC1CCN(C(C)C(=O)Nc2ccccc2-c2ccccc2)CC1.O=C(O)C(=O)O (stereo not drawn) | -15.4%
C=CCOc1ccc(Br)cc1CNC(C)(C)C.Cl | -14.7%
Br.CN1CCc2cc(O)c(O)cc2C(c2ccccc2)C1 (stereo not drawn) | -13.6%
COc1ccc(N2CC(NC(=O)N3CCN(C(=O)c4ccco4)CC3)CC2=O)cc1OC (stereo not drawn) | 5.5%
CC1CCN(CCCCOc2ccccc2F)CC1.O=C(O)C(=O)O | -13.3%
CCN1CCN(c2nc(Nc3cccc(C)c3)nc(N)c2[N+](=O)[O-])CC1 | -70.2%
CCOC(=O)Nc1ccc(S(=O)(=O)Nc2cc(C)on2)cc1 | 6.84%
O=C1CCCc2nn(-c3ccccc3)nc21 | 11.3%
Cc1cccc(CCNC(=O)CCS(=O)(=O)c2cc3c(cc2Cl)NC(=O)CO3)c1 | 3.71%
O=C(CCN1CCN(C/C=C/c2ccccc2)CC1)Nc1cccc(F)c1 | -77.9%
COCC1CCN(Cc2cn[nH]c2-c2cc3ccccc3o2)C1 (stereo not drawn) | -33.7%
O=C(NC(Cc1ccccc1)c1ccc2c(c1)OCCCO2)c1ccccc1 (stereo not drawn) | 19.1%
Cl.OC(CNC1CCCC1)COCCOc1ccc(Br)cc1 (stereo not drawn) | -27.4%
COc1ccccc1C(=O)Nc1ccnn1C1CCN(C/C=C/c2ccc(F)cc2)CC1 | -76.6%

Compound | hERG current change (%, negative = inhibition) at 10uM
COC(=O)c1cc(NC(=O)CN(c2ccc3c(c2)OCO3)S(C)(=O)=O)ccc1Cl | -8.58%
O=C(c1cc(-c2ccc(Br)cc2)on1)N1CCCC1 | 10.3%
CCn1cc([N+](=O)[O-])c(C(=O)N2N=C(c3ccc4ccccc4c3)CC2c2ccccc2O)n1 (stereo not drawn) | 3.19%
CCN1CCN(CCc2nc3cc(NC(=O)COc4ccccc4)ccc3n2C)CC1 | -49.8%
COc1ccc(-c2[nH]ncc2/C=N/NC(=O)c2cccc([N+](=O)[O-])c2)cc1OC | -62.1%
O=C(N/N=C/c1cccc(Oc2ccc([N+](=O)[O-])cc2[N+](=O)[O-])c1)c1cncc(Br)c1 | -32.1%
COc1cccc(OCc2cc(C(=O)N3CCN(C(C)=O)CC3)no2)c1 | -1.97%
COc1cc([N+](=O)[O-])ccc1NC(=O)CN1CCCC1 | 3.84%
O=C1NC(=Nc2ccccc2Cl)S/C1=C\c1cccc([N+](=O)[O-])c1 | -0.316%
CC(C)c1cc(N2CCN(C(=O)c3ccco3)CC2)n2c(nc3ccccc32)c1C#N | -34.1%
O=C(CSc1nc2ccccc2n1CC(=O)NCc1ccccc1)NCc1ccco1 | -20.2%
CCN(CC)CCCN1C(=O)CSC1c1ccc([N+](=O)[O-])cc1.Cl (stereo not drawn) | -72.8%
CCOC(=O)COc1ccc(Oc2nc(C)cc(OC)n2)nn1 | -7.8%
Cc1ccc(C2CC(c3cccs3)=NN2C(=O)CSC2=NCCS2)cc1 (stereo not drawn) | -2.21%
O=C(Nc1ccc2c(c1)OCO2)c1cnn2c(C(F)(F)F)cc(-c3ccco3)nc12 | 2.24%
CCOC(=O)c1cnc2c(C)cccc2c1NCCCN1CCOCC1 | -72.8%
COc1ccc(-c2noc(CN(C)S(=O)(=O)c3ccc(Cl)cc3)n2)cc1OC | -9.85%
Cc1cc(C)c(NC(=S)NCC2CCN(C(C)c3ccccc3)C2)c(C)c1 (stereo not drawn) | -22.4%
N#C/C=C(/N)c1ccc(Br)cc1 | 7.26%
COc1ccc(OC)c(Nc2ncnc3ccccc23)c1.Cl | -18.6%
Cc1ccc(-c2nc(CN(C)Cc3ccc4nccnc4c3)c(C)o2)s1 | -10.3%
O=C([O-])/C=C1\CCCc2ccccc2C1O.[Na+] (stereo not drawn) | 18.4%

Compound | hERG current change (%, negative = inhibition) at 10uM
O=S(=O)(NCC(c1cccnc1)N1CCc2ccccc2C1)c1ccccc1 (stereo not drawn) | 10.3%
COC(=O)c1sc2nc(SCC(=O)N(C)c3ccccc3)n(N)c(=O)c2c1C | 27.4%
Cc1cc(C(=O)Nc2ncn(Cc3ccc(F)cc3)n2)ccc1[N+](=O)[O-] | -51.7%
COc1ccc(NC(=O)CSc2nccn2Cc2ccco2)cc1OC | 11.3%
COc1cccc2c(=O)cc(C)n(CC(=O)Nc3ccc(Br)cc3)c12 | 12.8%
Cc1c(CN(C)C(=O)/C=C/c2ccc([N+](=O)[O-])cc2)cnn1C | -69.6%
COc1ccc(CCNC(=O)c2cnc3n(c2=O)CCS3)cc1OC | -5.87%
CC(C)CCCN1C(N(C)C)=NC[C@@H]1Cc1ccccc1 | -24.9%
COc1ccc(CNC(=O)COc2ccc(OC)cc2)cc1 | 13.8%
O=S(=O)(c1ccc(O)cc1)c1ccc(O)cc1 | 16.9%
O=C(CNC(=O)CNC(=O)c1ccc(Cl)cc1Cl)NCc1cccc(Cl)c1 | -1.95%
Cc1ccc(SCCc2cc[n+](CC(=O)c3ccccc3)cc2)cc1 | -70.5%
CCOC(=O)N1CCN(S(=O)(=O)c2ccc(C(=O)N(CCN(C)C)c3nc4ccc(Cl)cc4s3)cc2)CC1.Cl | -28.5%
CC(=O)Nc1ccc(Sc2ccccc2C(=O)O)c(C(=O)O)c1 | 19.4%
O=C(CSc1nnc(Cc2ccsc2)o1)c1ccccc1 | -16.7%
O=C(c1cc(-c2ccc(Cl)cc2Cl)on1)N1CCOCC1 | -9.72%
CCN(CC)CCNCc1cc(Cl)c(OCC(=O)Nc2ccccc2)c(OC)c1.Cl | -62.5%
CCN(CC)CCN(C(=O)c1c(F)cccc1F)c1nc2cc(C)cc(C)c2s1.Cl | -11.1%
CCN(CC)c1ccc(NC(=O)CN(C)Cc2cccs2)cc1 | 6.07%
O=C(CSc1ncnc2scc(-c3ccccc3)c12)N1CCN(Cc2ccc3c(c2)OCO3)CC1 | -35.7%
O=C(NCCN1CCCCC1)Nc1ccc(Br)cc1 | -52.4%
